# An excerpt weighted towards active compounds, which were near 10% of everything screened.
# HEK293 tox: Cytotoxic Profiling in HEK 293 Cell Line of Diverse Libraries Using Quantitative High-Throughput Screening | HEK 293 viability, ATP luminescence (CellTiter-Glo), 48-72 h | Potency, µM (doses to about 115 µM), for inactives: at the top dose activity change, negative = cytotoxicity, actives largely listed as inhibitors | actives 6.6% (n = 94,000) | AID 1345083, 2018; note: nearly all actives have a fitted effect of over 60% in size
#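 Viability of HEK 293 cells, plated at 250 cells/well, was judged by cellular ATP after compound treatment for 48 or 72 hr. Luminescence was imaged 10 min after CellTiter-Glo addition at room temperature.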
# FLuc inh: Firefly luciferase inhibition profiling of diverse chemical library using quantitative high-throughput screening; Luciferin 4-monooxygenase (Photinus pyralis), P08659; purified P. pyralis luciferase, luminescence, biochemical; Potency, µM (top dose mostly 115 µM), hits mostly inhibitors; actives 2.5% (n = 76,000); AID 1347043, 2019; note: nearly all actives have a fitted effect of over 65% in size
# Target sequence (P08659 whole entry, looked up): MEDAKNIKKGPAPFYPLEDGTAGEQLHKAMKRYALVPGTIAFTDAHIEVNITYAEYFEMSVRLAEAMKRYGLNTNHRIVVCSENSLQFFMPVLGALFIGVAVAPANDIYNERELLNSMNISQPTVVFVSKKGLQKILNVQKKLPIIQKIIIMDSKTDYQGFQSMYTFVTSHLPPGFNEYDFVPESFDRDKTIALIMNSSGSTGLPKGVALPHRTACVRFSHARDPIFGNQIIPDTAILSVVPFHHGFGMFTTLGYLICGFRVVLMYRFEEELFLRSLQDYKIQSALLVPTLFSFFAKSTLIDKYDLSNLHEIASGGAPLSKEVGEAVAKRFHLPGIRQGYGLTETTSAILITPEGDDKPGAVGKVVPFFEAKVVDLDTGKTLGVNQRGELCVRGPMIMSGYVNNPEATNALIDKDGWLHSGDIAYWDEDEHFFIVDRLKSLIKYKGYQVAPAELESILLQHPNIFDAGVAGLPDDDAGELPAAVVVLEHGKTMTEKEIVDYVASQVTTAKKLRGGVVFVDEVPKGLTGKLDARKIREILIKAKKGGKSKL
#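 Purified 10nM P. pyralis luciferase with 10uM D-luciferin and 10uM ATP in 50mM Tris acetate pH 7.5, 10mM Mg acetate, 0.01% Tween-20, 0.05% BSA. qHTS titration; luminescence read by CCD imager.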
# hNpr1 antagonist: Natriuretic polypeptide receptor (hNpr1) antagonism - Primary qHTS; HEK293 hNpr1 GloSensor cGMP, ANP-stimulated luminescence; actives 1.6% (n = 76,000); AID 1347048, 2019; Potency, µM (titrated, usually from 46.3 µM), for inactives: at the top dose activity change, negative = inhibition, usual class: inhibitors; calls by dose curve; note: nearly all actives have a fitted effect of over 60% in size
#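 Compound pre-incubated 30 min at room temperature on GloSensor-loaded HEK293 cells stably carrying hNpr1 and the pGS-40F cGMP biosensor. Stimulation uses hNppA at 0.1 nM final; luminescence is taken at baseline and 20 min post-agonist.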
# GPT2 inh: Primary qHTS assay for inhibitors of Glutamate pyruvate transaminase 2 (GPT2) | Alanine aminotransferase 2 (Homo sapiens), Q8TD30 | Recombinant GPT2, coupled pyruvate oxidase/HRP Amplex Red fluorescence | Potency, µM (doses to about 57.7 µM), for the others: top-dose activity change, negative = inhibition, usual class: inhibitors | actives 0.25% (n = 100,000); note: nearly all actives have a fitted effect of over 60% in size
#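 Fluorescence of coupled pyruvate oxidase/HRP/Amplex Red system (50uM Amplex, 30 min, dark) reports pyruvate formed by GPT2. Enzyme reaction: 10ng/uL GPT2, 2mM L-alanine, 250uM a-KG, 30 min room temperature, pH 7.5; 50uM AOA control.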
# NIH3T3 tox: Cytotoxic Profiling in NIH 3T3 Cell Line of Diverse Libraries Using Quantitative High-Throughput Screening; actives 4.3% (n = 94,000); NIH 3T3 viability, CellTiter-Glo ATP luminescence, 48-72 h; Potency, µM (highest dose often 96.7 µM), for the others: at the highest dose activity change, negative = cytotoxicity, usual class: inhibitors; note: nearly all actives have a fitted effect of over 55% in size
#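 Cells were seeded at 400 per well, treated with pin-transferred compound, and kept 48 or 72 hr at 37 °C before CellTiter-Glo addition and luminescence imaging of cellular ATP.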
# Active calls of the source: *; i = inactive; ? = inconclusive; . = not tested or not shown; ! = not active in a repeat; [ ] = dose if it differs, or a comment. Unless noted, calls come from the whole dose curve; as a rule, active = well fitted curve in the direction sought with a large enough effect; inconclusive = small, poorly fitted or top-dose-only effect, or another doubt; inactive = no such curve, though single readings can be large; an effect the other way counts as inactive or inconclusive. % is set by controls: 0 for no effect and ±100 for the full control effect; potency is the fitted concentration of half-maximal effect.
SMILES,HEK293 tox,FLuc inh,hNpr1 antagonist,GPT2 inh,NIH3T3 tox
O=C(c1ccc2c(c1)OCO2)N1CCCC(n2cc(-c3nc(C4CC4)no3)nn2)C1 (configuration not stated),?,i,-4%,1%,?
CC(O)CCNS(=O)(=O)c1ccc2c(c1)CN(C(=O)CN1CCOC1=O)CC2 (configuration not stated),-7%,i,-4%,i,-8%
O=C(C1CCCN1Cc1ccc(-c2cncnc2)cc1)N1CCN(Cc2ccccc2)CC1 (configuration not stated),?,.,.,-3%,?
CC1=C[C@@H](CNCc2ccncc2)[C@H](C(C)C)C[C@H]1Cc1nnc(-c2ccc([N+](=O)[O-])cc2)o1,40µM*,i,-6%,3%,?
COc1ccc(-c2cc(N3CCCC(NC(=O)CCc4ccccc4OC)C3)n[nH]2)cc1 (configuration not stated),40µM*,i,-4%,-19%,?
COc1ccc(Nc2ccc3nnc(-c4ccc(C)cn4)n3n2)cc1,71µM*,i,-7%[70.6 µM],1%[88.5 µM],?
Fc1ccc(C(c2ccc(F)cc2)N2CCN(CC=Cc3ccccc3)CC2)cc1,.,.,.,4.3µM*,.
Cc1oc(C2CCN(C(=O)CN(C)S(=O)(=O)c3cccs3)CC2)nc1C(=O)N1CCOCC1,-14%,.,.,2%,?
Fc1ccc(CNC[C@H]2Cn3cc(-c4ccccc4)nc3CO2)cc1,?,i,-10%[70.6 µM],i,?
COc1ccc(-c2nccn3cc(C(=O)NCc4nc5ccccc5n4C)nc23)cc1,28µM*,i,?,-7%,?
CC1=C[C@@H](CNC(=O)CCC(=O)O)[C@H](C(C)C)C[C@H]1Cc1nc2c(C)cccc2[nH]1,?,i,-2%[70.6 µM],2%[88.5 µM],-2%[174 µM]
CN(C)CCCC(=O)N1Cc2ccccc2CC2(CCCN(CC3CCNCC3)C2)C1 (configuration not stated),1%,.,.,i,3%
CC(C)(C)CC(=O)Nc1nc2c(s1)C[C@@H]1[C@](C)(CO)[C@H](O)CC[C@@]1(C)[C@@H]2CC(=O)NC1CCCCC1,?,i,-1%,i,79µM*
O=C1c2c(O)ccc(O)c2C(=O)c2c(NCCNCCO)ccc(NCCNCCO)c21,.,.,.,10µM*!,.
CC(=O)N1CCN(C(=O)C2CCCN2c2nccc(Nc3ccc(C)cc3)n2)CC1 (configuration not stated),-8%,.,.,5%,i
COc1ccccc1NC(=O)Cn1c(-c2ccc(Cl)cc2)nc(C)cc1=O,?,i,-15%,-27%,?
COc1ccc(OCC(O)CN2CCC(=O)N(C/C=C/c3ccccc3)CCc3ccccc32)cc1 (configuration not stated),28µM*,.,.,-11%[27.3 µM],?
Cc1cc(C)n(CCc2c(-c3ccccc3)ncn2CCCc2cccnc2)n1,1%,i,0%,1%[11.5 µM],50µM*
O=C(N[C@H]1[C@H](O)[C@H](O)C[C@@H]1c1ccc(C(F)(F)F)nc1)c1nc2ccccc2s1,-27%[172 µM],45µM*,-11%[70.6 µM],-11%[88.5 µM],-22%[138 µM]
C=CCNC(=O)[C@H]1CN(Cc2ccccc2)C[C@H]1C(=O)O,3%,.,.,-7%,-14%
COc1ccc2c3c1CN(Cc1cccc(NC(C)=O)c1)CC3=CC(C)(C)CO2,-29%,.,.,.,?
COc1ccc(CN2C[C@@H](CO)[C@H](NC(=O)C3CC3)C2)cc1,-12%,i,0%,-4%,?
CCC[C@H]1CN(S(=O)(=O)c2cnn(CCC)c2)C[C@@H]1N,-24%,i,2%,-11%,-11%
CCN1CCN(CC(O)COc2cccc(CNC3(c4ccccc4)CC3)c2)CC1 (configuration not stated),32µM*,i,6%,0%,?
COC(=O)[C@@H]1Cc2c([nH]c3ccccc23)[C@H]2C[C@@H](NCCNC(C)=O)C[C@@H](c3ccc(C(F)(F)F)cc3)N21,25µM*,i,-9%,?,20µM*
SMILES,HEK293 tox,FLuc inh,hNpr1 antagonist,GPT2 inh,NIH3T3 tox
O=C(NCc1ccc(F)cc1)c1cc(-c2cccs2)c2cccn2n1,?,.,.,1%,?
CCC1Oc2ccc(NC(=O)c3ccc([N+](=O)[O-])cc3)cc2CN(C(C)CC)C1=O (configuration not stated),22µM*,i,-22%,-15%,?
CC1(c2ccccc2)N(Cc2ccccc2C#N)C(=O)OC12CCN(C(=O)Cc1ccc(O)cc1)CC2 (configuration not stated),-23%,i,1%,i,11µM*
CCN(CC)C1(Cc2cc(-c3cccc(O)c3)on2)COC1,-18%[172 µM],i,6%[70.6 µM],-2%[88.5 µM],-23%[174 µM]
O=C(c1ccc(C(F)(F)F)cc1)N1CCC2(CC1)CCN(Cc1cccs1)c1ccccc1O2,25µM*,i,-11%,i,13µM*
Cc1csc(NC(=O)C2(C)COCc3cnc(Nc4ccccc4)nc32)n1 (configuration not stated),79µM*,i,-12%[70.6 µM],-6%[88.5 µM],?
CC(C)CNC(=O)c1ccc2nc(-c3ccccn3)oc2c1,?,.,.,i,?
Cc1ccnc(NC(=O)C2CC(=O)N(c3n[nH]c4cccc(F)c34)C2)c1 (configuration not stated),28µM*,i,-6%,-17%,?
Cc1cccc2c1nc1n2[C@@H](CNS(=O)(=O)c2ccccc2)COC1,?,i,?,0%[88.5 µM],?
CNC(=O)c1cc(C2CC2)nc2onc(C3CCN(C(=O)N(C)C)C3)c12 (configuration not stated),-13%[172 µM],.,.,.,-23%[138 µM]
CCC(C)NC(=O)c1ccc(-c2ccc(N3CCSCC3)nc2)cc1 (configuration not stated),-3%,?,-11%,-2%,-5%
CCN1CC(C(=O)NCc2cccc(-c3ccccc3)c2)CCC1=O (configuration not stated),35µM*,i,?,i[11.5 µM],?
